Assay [1] relates to Molm13. Description: cell viability relative to DMSO control (bortezomib = 0%); higher = less growth inhibition. The settings on record: 10 nM; 72 h. The procedure, abridged:
(§1)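 Each plate's values were converted to percentages by linear regression, taking DMSO-treated cells as 100% and positive-control-treated cells as 0%. These plates were 384-well plates of 679 approved and investigational compounds at a single 10 nM dose, onto which acute myeloid leukemia cells were dispensed at 1000 cells per well in 50 µL for 72 h, in duplicate. Cell viability came from CellTiter-Glo luminescence on an EnVision reader.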

Assay [2] has as its system Mv4-11. The description is as above. Conditions: 10 nM; 72 h. The procedure, abridged:
as §1

In the supplement of paper PMC8699584 one finds cell viability data, which are given here for 38 compounds.

Each structure is given as a SMILES string. “And” between values parts separate entries of the source, which are not always exact repeats. Equal entries are not always repeated. Structures can show the parent of a compound that is named as a salt. ± gives the standard deviation of the averaged measurements.

Take `CNC(=O)c1cc(Oc2ccc(NC(=O)Nc3ccc(Cl)c(C(F)(F)F)c3)c(F)c2)ccn1` [Regorafenib (BAY 73-4506)]: the cell viability stood at 101 ± 7.3% in assay [1] and 110.3 ± 0.69% in assay [2].
For `CC(C)n1nc(-c2cc3cc(O)ccc3[nH]2)c2c(N)ncnc21`, in that order: 103 ± 11% and 96.2 ± 30%.
For `CCCCCCCCCCCCc1ccc(S(=O)(=O)Nc2nncs2)cc1` the same measures were 108 ± 3% and 100 ± 2%.
Turning to `O=C(NOCC1CC1)c1ccc(F)c(F)c1Nc1ccc(I)cc1Cl`, the cell viability in assay [1] stood at 105 ± 1.4%; in assay [2], 95.7 ± 9.2%.
For `Oc1cccc(Nc2ncc(F)c(Nc3cccc(O)c3)n2)c1` the same measures were 83 ± 15% and 96.5 ± 16%.
Take `C[C@H](NC(=O)/C(C#N)=C/c1cccc(Br)n1)c1ccccc1`: the cell viability in assay [1] worked out at 103 ± 0.31%; in assay [2], 99.3 ± 5.6%.
For `N=C(N)NC(=N)NCCc1ccccc1` [Phenformin hydrochloride], in that order: 91.3 ± 30% and 107 ± 19%.
For the compound `NS(=O)(=O)c1ccc(Nc2nc(OCC3CCCCC3)c3[nH]cnc3n2)cc1`, the figures for the cell viability in assay [1] and in assay [2] were 104 ± 34% and 109 ± 13%, respectively.
For `COc1cc2nccc(Oc3ccc(NC(=O)Nc4ccc(F)cc4F)c(F)c3)c2cc1OC`, in that order: 98.1 ± 2.7% and 103 ± 5.7%.
On to `O=C1c2cccc(O)c2C(=O)c2c(O)cccc21` [Antrapurol], for which the cell viability in assay [1] is 112 ± 7.6%; in assay [2], 109 ± 3.2%.
For `Nc1nc(O)c2ncn(CCC(CO)CO)c2n1` [Penciclovir], in that order: 111 ± 8% and 104 ± 2.1%.
For `Cc1cc(NC(=O)c2cccc(NC(=O)/C=C/CN(C)C)c2)ccc1Nc1nccc(-c2cccnc2)n1` the same measures were 92 ± 6.9% and 113 ± 5.2%.
For `NC(=O)c1ccc(NC(=O)NCc2cccc(C(=O)Nc3ccc4c(c3)CNCC4)c2)cc1` the same measures were 117 ± 25% and 119 ± 19%.
For `Cc1cnc(NC(=O)Nc2cc(Br)c(C)cc2OC[C@@H]2CNCCO2)cn1`, the results for the cell viability in assay [1] and in assay [2] were 101 ± 11% and 109 ± 8.1%, respectively.
For `COc1cc2c(Nc3ccc(NC(=O)c4ccccc4)cc3)ncnc2cc1OCCCN1CCOCC1` the same measures were 87.8 ± 50% and 120 ± 19%.
Consider `Cc1cc(N2CCOCC2)ccc1Nc1nc(NC2CCCCC2)c2[nH]cnc2n1`, for which the cell viability was determined as 119 ± 3.6% in assay [1] and 108 ± 15% in assay [2].
For `COCCN1CCN(Cc2ccc(-c3n[nH]c4c3C(=O)c3c(NC(=O)NN5CCOCC5)cccc3-4)cc2)CC1` the same measures were 70.99 ± 0.17% and 55.6 ± 8.7%.
For `O.O.O.O.O=C([O-])CC(O)(CC(=O)[O-])C(=O)[O-].[Li+].[Li+].[Li+]` [Lithium citrate tribasic tetrahydrate], in that order: 109 ± 1.3% and 114 ± 1.7%.
For `N#Cc1cccc(-c2c[nH]c3ncnc(N4CCOCC4)c23)c1`, in that order: 109 ± 23% and 100 ± 8.2%.
Turning to `CCCCCCCCCC(=O)CC(O)S(=O)(=O)O` (stereo unspecified) [Sodium houttuyfonate], the cell viability was found to be 108 ± 1.5% in assay [1] and 106 ± 1.1% in assay [2].
For `N#C/C(=C\c1ccc(O)c(O)c1)C(=O)NCc1ccccc1` the same measures were 96.4 ± 11% and 100.7 ± 0.73%.
For `Cc1ccc(CNc2ncnc3ccc(-c4ccc(CO)o4)cc23)o1` the same measures were 118 ± 2% and 107 ± 12%.
For `Cc1cc(F)c(Nc2ncnc3cc(OCc4ccccc4)ccc23)cc1O` the same measures were 103 ± 1.4% and 118 ± 11%.
On to `O=C1c2ccccc2C(=O)C1c1ccccc1` [Phenylindione], for which the cell viability came out at 95.7 ± 6.6% in assay [1] and 114 ± 1.8% in assay [2].
For `N#CC(=C(/N)Sc1ccccc1N)/C(C#N)=C(\N)Sc1ccccc1N`, in that order: 99.3 ± 16% and 104 ± 7%.
On to `CCNc1nc(Nc2cc(F)c(C(=O)N3CCOCC3)cc2OC)ncc1C(F)(F)F`, for which the values for the cell viability in assay [1] and in assay [2] were 105.79 ± 0.065% and 102.3 ± 0.71%, respectively.
For `CC(C)n1nc(-c2ccc3oc(N)nc3c2)c2c(N)ncnc21` the same measures were 89.4 ± 12% and 86.16 ± 0.51%.
As for `Cc1cnc(-c2cnc(NCCNc3ccc(C#N)cn3)nc2-c2ccc(Cl)cc2Cl)[nH]1`, the cell viability in assay [1] was 104% and 111%; in assay [2], 105% and 110%.
Consider `COc1cc2ncnc(Nc3ccc(O)c(Br)c3)c2cc1OC`, for which the results for the cell viability in assay [1] and in assay [2] were 95.4 ± 24% and 112 ± 14%, respectively.
For `COc1ccc(Cl)cc1NC(=O)Nc1cc(C)nc2ccccc12`, in that order: 129 ± 23% and 130 ± 17%.
Consider `CNC(=O)Nc1cc(Oc2cncc(C)c2)c(-c2ccc(OCC(C)(C)O)nc2)cn1`, for which the cell viability in assay [1] was determined as 101.5 ± 0.58%; in assay [2] it was 101 ± 6.8%.
For `Cc1cccc(CC(=O)N2CCc3c2ccc(-c2cn(C)c4ncnc(N)c24)c3F)n1` the same measures were 114 ± 3.6% and 119 ± 22%.
For the compound `O=C1NC(=O)/C(=C/c2ccc3nccc(-c4ccncc4)c3c2)S1`, the cell viability in assay [1] was 106% and 113%; in assay [2], 103% and 115%.
On to `O=C(Nc1nc2ccc(NC(=O)C34CC5CC(CC(C5)C3)C4)cc2s1)c1ccccc1`, for which the cell viability in assay [1] turned out to be 117 ± 12%; in assay [2] it was 101 ± 8.4%.
For `CS(=O)(=O)CCNCc1ccc(-c2ccc3ncnc(Nc4ccc(OCc5cccc(F)c5)c(Cl)c4)c3c2)o1` the same measures were 103 ± 8.2% and 108 ± 9%.
For `Nc1cccc(-c2nc(N3CCOCC3)c3oc4ncccc4c3n2)c1` [PIK-inhibitors] the same measures were 82.5 ± 19% and 103 ± 15%.
Turning to `Cc1ccc(F)c(NC(=O)Nc2ccc(-c3cccc4[nH]nc(N)c34)cc2)c1`, the cell viability came out at 72.2 ± 9.9% in assay [1] and 97.7 ± 10% in assay [2].
For `CSc1cccc(Nc2ncc3cc(-c4c(Cl)cccc4Cl)c(=O)n(C)c3n2)c1` the same measures were 92.8 ± 10% and 101 ± 7.8%.

One may read the cell viability as a read-out of living cells in per cent, often relative to untreated cells.
